This is an account of results in the supplement of paper PMC9801561.

± gives the standard deviation of the averaged measurements.

Assay [1] has as its system Escherichia coli Nissle 1917. In words: area under OmniLog respiration curve over 48 h (OmniLog units x h); higher = more growth / nutrient utilisation; extreme values may be limits of the assay. The following applies: incubation: 48 h, 37 °C.
Assay [2] relates to Escherichia coli Nissle 1917. The assay can be described thus: DuctApe activity index of respiration/growth curve (0 no growth to 9 maximum) (index 0-9); higher = more growth / nutrient utilisation, active = 3 or more; extreme values may be limits of the assay. The conditions noted are these: incubation: 48 h, 37 °C.
[3] abbreviates: nutrient role: sole phosphorus source (pyruvate carbon).
[4] abbreviates: nutrient role: sole sulfur source (pyruvate carbon).
Where [5] appears, read: nutrient role: sole nitrogen source (pyruvate carbon).
Where [6] appears, read: nutrient role: C-Source, carbohydrate.
The mark [7] stands for this setting: nutrient role: C-Source, carboxylic acid.
Where [8] appears, read: nutrient role: N-Source, inorganic.
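Wherever DuctApe activity index of respiration/growth curve (0 no growth to 9 maximum) is given: biolog PM4 phosphorus and sulfur plates, tetrazolium violet dye reduction read in the OmniLog every 15 min, kinetic curves scored by DuctApe, each plate run in triplicate.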

With `OP(O)(=S)S` [Dithiophosphate], the “area under OmniLog respiration curve” value in assay [1] (setting [3]) was 9000 ± 660; in assay [1] (setting [4]) it was 7150 ± 210. In addition, the DuctApe activity index was 8.67 (active) in assay [2] (setting [3]) and 7.67 (active) in assay [2] (setting [4]).
Consider `OP(O)(O)=S` [Thiophosphate], for which the results for the “area under OmniLog respiration curve” value in assay [1] (setting [3]) and in assay [1] (setting [4]) were 9350 ± 660 and 6760 ± 260, respectively. Further, the values for the DuctApe activity index in assay [2] (setting [3]) and in assay [2] (setting [4]) were 8.67 (active) and 7 (active), respectively.
Consider `NCCc1ccccc1` [b-Phenylethylamine], for which the “area under OmniLog respiration curve” value in assay [1] (setting [5]) came out at 11.4 ± 12. Also, the DuctApe activity index in assay [2] (setting [5]) is 0 (inactive).
Take `NCCc1ccccc1` [Phenylethylamine]: in assay [1] (nutrient role: C-Source, amine), the “area under OmniLog respiration curve” value came to 5.51 ± 1.4. Further, in assay [2] (nutrient role: C-Source, amine), the DuctApe activity index was 0 (inactive).
With `N#C[C@H](O[C@@H]1O[C@H](CO[C@@H]2O[C@H](CO)[C@@H](O)[C@H](O)[C@H]2O)[C@@H](O)[C@H](O)[C@H]1O)c1ccccc1` [Amygdalin], in assay [1] (setting [6]), the “area under OmniLog respiration curve” value came out at 4.97 ± 0.43. Moreover, the DuctApe activity index in assay [2] (setting [6]) was 0 (inactive).
Consider `O=C1NC(=O)C(=O)C(=O)N1` [Alloxan], for which the “area under OmniLog respiration curve” value in assay [1] (setting [5]) came out at 402 ± 390. Moreover, the DuctApe activity index in assay [2] (setting [5]) was 1.67 (inactive).
For the compound `O=C(O)CC(Br)C(=O)O` (configuration not stated) [Bromosuccinic acid], in assay [1] (setting [7]), the “area under OmniLog respiration curve” value stood at 7400 ± 380. Besides, the DuctApe activity index in assay [2] (setting [7]) was 8 (active).
On to `CN` [Methylamine], for which the “area under OmniLog respiration curve” value in assay [1] (setting [5]) amounted to 61 ± 97. Moreover, in assay [2] (setting [5]), the DuctApe activity index is 0 (inactive).
Take `NCCc1ccc(O)cc1` [Tyramine]: the “area under OmniLog respiration curve” value in assay [1] (nutrient role: C-Source, amine) is 33 ± 46; in assay [1] (setting [5]), 35.9 ± 54. Besides, the DuctApe activity index in assay [2] (nutrient role: C-Source, amine) was 0 (inactive); in assay [2] (setting [5]), 0 (inactive).
For the compound `O=PO` [Hypophosphite], the “area under OmniLog respiration curve” value in assay [1] (setting [3]) turned out to be 2600 ± 590. Moreover, in assay [2] (setting [3]), the DuctApe activity index was 4 (active).
For `NCCP(=O)(O)O` [2-Aminoethyl Phosphonic acid], in assay [1] (setting [3]), the “area under OmniLog respiration curve” value was found to be 8180 ± 390. In addition, the DuctApe activity index in assay [2] (setting [3]) was 8 (active).
In the case of `CCN` [Ethylamine], in assay [1] (setting [5]), the “area under OmniLog respiration curve” value came to 8.5 ± 6.5. For the same compound, the DuctApe activity index in assay [2] (setting [5]) was 0 (inactive).
`O=[N+]([O-])O` [Nitrate]: the “area under OmniLog respiration curve” value in assay [1] (setting [8]) was 4.72. The DuctApe activity index in assay [2] (setting [8]) is 0 (inactive).
`CCSCCC(N)C(=O)O` (racemic) [DL-Ethionine]: the “area under OmniLog respiration curve” value in assay [1] (setting [4]) was found to be 286 ± 250. The DuctApe activity index in assay [2] (setting [4]) was 0 (inactive).
Consider `CCOP(=O)(OCC)OCC` [Triethyl Phosphate], for which the “area under OmniLog respiration curve” value in assay [1] (setting [3]) came out at 4.72. In assay [2] (setting [3]), the DuctApe activity index is 0 (inactive).
`NCC(O)c1ccc(O)cc1` (racemic) [D,L-Octopamine]: the “area under OmniLog respiration curve” value in assay [1] (nutrient role: C-Source, amine) is 6.75 ± 3.5. For the same compound, the DuctApe activity index in assay [2] (nutrient role: C-Source, amine) is 0 (inactive).
`O=C(O)CCCO` [g-Hydroxybutyric acid]: the “area under OmniLog respiration curve” value in assay [1] (setting [7]) turned out to be 5800 ± 210. The DuctApe activity index in assay [2] (setting [7]) was 7 (active).
In the case of `CN(CC(=O)O)C(=N)NP(=O)(O)O` [Phosphocreatine], the “area under OmniLog respiration curve” value in assay [1] (setting [3]) came out at 8760 ± 510. The DuctApe activity index in assay [2] (setting [3]) is 8.67 (active).
